# Records with an inconclusive call do not appear. The source made the active and inactive calls. Unless noted, the call rests on the fitted dose curve; in most records, active means well fitted curve in the direction sought with a large enough effect; inconclusive means small, poorly fitted or top-dose-only effect, or another doubt; inactive means no such curve, though single readings can be large; an effect the other way counts as inactive or inconclusive.
# Assays:
# [1] = Quantitative High-Throughput drug screen in 47 multiple myeloma cell lines against the NCATS MIPE library collection: UTMC2_PLB cell viability assay (AID 1919868); further: nearly all actives have a fitted effect of over 55% in size; further: potency means the concentration at half of the fitted maximal effect
# In short: (§1)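 Myeloma cells (500/well) treated with MIPE 4.0 compounds for 48 h at 37 °C, 5% CO2. Viability read as ATP via CellTiter-Glo luminescence after 5 min at RT; DMSO-only wells = 100%, media-only = 0% viability.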
# [2] = Quantitative High-Throughput drug screen in 47 multiple myeloma cell lines against the NCATS MIPE library collection: PE2_PLB cell viability assay (AID 1919869); further: nearly all actives have a fitted effect of over 35% in size; further: potency means the concentration at half of the fitted maximal effect
# In short: as §1
# [3] = Quantitative High-Throughput drug screen in 47 multiple myeloma cell lines against the NCATS MIPE library collection: PCM6_Riken cell viability assay (AID 1919870); further: nearly all actives have a fitted effect of over 30% in size; further: potency means the concentration at half of the fitted maximal effect
# In short: as §1
# [4] = Quantitative High-Throughput drug screen in 47 multiple myeloma cell lines against the NCATS MIPE library collection: KMS11_JCRBsus cell viability assay (AID 1919873); further: nearly all actives have a fitted effect of over 50% in size; further: potency means the concentration at half of the fitted maximal effect
# In short: as §1
# [5] = Quantitative High-Throughput drug screen in 47 multiple myeloma cell lines against the NCATS MIPE library collection: KMS28BM_JCRB cell viability assay (AID 1919874); further: nearly all actives have a fitted effect of over 35% in size; further: potency means the concentration at half of the fitted maximal effect
# In short: as §1
# [6] = Quantitative High-Throughput drug screen in 47 multiple myeloma cell lines against the NCATS MIPE library collection: RPMI8226_ATCC cell viability assay (AID 1919871); further: nearly all actives have a fitted effect of over 30% in size; further: potency means the concentration at half of the fitted maximal effect
# In short: as §1
# [7] = Quantitative High-Throughput drug screen in 47 multiple myeloma cell lines against the NCATS MIPE library collection: OPM2_DSMZ cell viability assay (AID 1919872); further: nearly all actives have a fitted effect of over 30% in size; further: potency means the concentration at half of the fitted maximal effect
# In short: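 Relative luminescence from CellTiter-Glo served as the viability signal, referenced to DMSO-treated (100%) and cell-free medium (0%) controls. Treatment lasted 48 hours at 37C with 500 cells per well.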
# [8] = qHTS drug screen for cell cycle checkpoint inhibitors in PARPi-resistant BRCA-mutant ovarian cancer cell lines. (AID 1963452; calls by dose curve); conditions: PEO1/OlaR viability, CellTiter-Glo luminescence, 96 h, stronger effect = lower value
# In short: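 PEO1, PEO4 and PEO1/OlaR ovarian cancer cells, 600 per well, exposed 96 h at 37C to a dilution series. Viability read by CellTiter-Glo luminescence, normalized to DMSO and empty wells; activity summarized as Z-AUC.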
# [9] = qHTS for identification of novel therapeutic agents for treatment of microphthalmiaassociated transcription factor (MiT) renal cell carcinoma (RCC) (AID 1963991; calls by dose curve; further: potency means the concentration at half of the fitted maximal effect); conditions: CellTiter-Glo, 48 h; for z-score: stronger effect = lower value
# In short: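 Three TFE3-fusion RCC cell lines (UOK109, UOK124, UOK145), 500 cells/well, were exposed to the 1912-compound MIPE 4.0 library for 48 hours at 37 C. Viability was read by CellTiter-Glo luminescence, normalised to DMSO (100%) and empty wells (0%), with 11-concentration curve fits.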
# [10] = target: Cytochrome P450 2D6 (Homo sapiens) (UniProt P10635); test: qHTS for inhibitors of CYP2D6 against the NCATS DSHEA and TCM libraries (AID 1919972); further: potency means the concentration at half of the fitted maximal effect
# In short: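 Steps: enzyme plus luciferin substrate dispensed; test substances pinned; 15 min RT; 1x NADPH regenerating solution added, 30–45 min RT protected from light; detection reagent, 30 min RT; luminescence measured. Minus-enzyme wells as background.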
# [11] = target: Cytochrome P450 2C9 (Homo sapiens) (UniProt P11712); test: qHTS for inhibitors of CYP2C9 against the NCATS DSHEA and TCM libraries (AID 1919973);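 further: luminogenic pro-luciferin CYP2C9 substrate turned into luciferin with NADPH regeneration; series mostly up to about 34 µM; on the % scale 0 is the no-effect control and ±100 the full control effect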
# In short: (§2)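 Light output from converted D-luciferin reports remaining CYP activity. Compounds preincubate with enzyme and substrate for 15 min; NADPH regeneration (1x final) runs the reaction for 30-45 min.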
# [12] = target: Cytochrome P450 2C19 (Homo sapiens) (UniProt P33261); test: qHTS for inhibitors of CYP2C19 against the NCATS DSHEA and TCM libraries (AID 1919974);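 further: luminescence from luciferin released by CYP2C19 oxidation of a pro-luciferin substrate; on the % scale 0 is the no-effect control and ±100 the full control effect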
# In short: as §2
# [13] = KB-3-1 P-gp reporter qHTS against the NCATS DSHEA and TCM libraries (AID 1919975); further: potency means the concentration at half of the fitted maximal effect
# In short: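 72 h exposure of KB-3-1 cells (DMEM, 10% FBS) to DSHEA/TCM samples, concentration-response; cell viability measured as CellTiter-Glo luminescence after 30 min at room temperature.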
# [14] = qHTS Counterscreen for compound interference against the NCATS DSHEA and TCM libraries (AID 1919978); conditions: firefly luciferase detection reagent interference, luminescence; further: % of control where 0% means no effect
# In short: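 Read-out is luminescence after 30 min at RT with luciferin detection reagent. Before that, compounds (19.5 nM to 39.8 uM final) sat 15 min at RT with 1 uM D-luciferin or 100 mM potassium phosphate buffer. PTC124 served as intraplate control.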
# [15] = Dual reporter qHTS for agonist of Pregnane X Receptor (hPXR) against the NCATS DSHEA and TCM libraries: Fluorescence readout (AID 1920058); further: 0% is about no effect
# In short: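 Measures viability of the PXR reporter HepG2 line by protease-substrate fluorescence (405/540 nm), taken 1 h after CellTiter-Fluor addition. Substances are tested as concentration series over a ~24 h exposure, with rifampicin as agonist control.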
# [16] = target: Nuclear receptor subfamily 1 group I member 2 (Homo sapiens) (UniProt O75469); test: Dual reporter qHTS for agonist of Pregnane X Receptor (hPXR) against the NCATS DSHEA and TCM libraries: Luminescence readout (AID 1920059); further: 0% is about no effect
# In short: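 hPXR-LucHepG2 cells in phenol red-free DMEM with 5% charcoal-stripped FBS, 2000 cells/well, attached 5 h, then exposed 24 h at 37C to compounds; rifampicin as positive agonist control (2.8 nM–92 uM). Luciferase luminescence read.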
# [17] = target: Nuclear receptor subfamily 1 group I member 2 (Homo sapiens) (UniProt O75469); test: Dual reporter qHTS for antagonist of Pregnane X Receptor (hPXR) against the NCATS DSHEA and TCM libraries: Luminescence Readout (AID 1920060);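 further: HepG2 cells carrying hPXR luciferase reporter stimulated with rifampicin at 2 µM; 0% is about no effect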
# In short: (§3)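 Antagonist mode: rifampicin 2 uM final co-added with compounds to hPXR-LucHepG2 cells for 24 h at 37C. Viability by CellTiter-Fluor, Ex/Em 405/540 nm, 1 h; reporter by ONE-Glo luminescence.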
# [18] = Dual reporter qHTS for antagonist of Pregnane X Receptor (hPXR) against the NCATS DSHEA and TCM libraries: Fluorescence Readout (AID 1920061); further: 0% is about no effect
# In short: as §3
# [19] = measured here: PEO1 parental Z-AUC
# [20] = TFE3-RCC UOK109 viability, measured here: UOK109 Z-AUC
# [21] = TFE3-RCC viability, measured here: UOK124 Z-AUC
# [22] = TFE3-RCC viability, measured here: UOK145 Z-AUC
# Chain of Nuclear receptor subfamily 1 group I member 2 (Homo sapiens) (O75469 whole entry, looked up): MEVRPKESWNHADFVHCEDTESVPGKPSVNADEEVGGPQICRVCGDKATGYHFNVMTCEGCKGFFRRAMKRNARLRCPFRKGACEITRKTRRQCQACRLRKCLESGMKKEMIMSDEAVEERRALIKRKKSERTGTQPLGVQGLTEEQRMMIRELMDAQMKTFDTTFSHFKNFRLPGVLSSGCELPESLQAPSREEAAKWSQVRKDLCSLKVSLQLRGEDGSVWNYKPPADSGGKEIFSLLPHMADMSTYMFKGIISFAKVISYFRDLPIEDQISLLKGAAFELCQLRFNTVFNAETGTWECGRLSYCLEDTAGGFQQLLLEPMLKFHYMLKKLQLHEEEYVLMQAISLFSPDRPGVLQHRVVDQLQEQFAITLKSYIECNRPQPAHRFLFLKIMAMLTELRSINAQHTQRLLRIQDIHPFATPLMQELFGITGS
# Chain of Cytochrome P450 2C19 (Homo sapiens) (P33261 whole entry, looked up): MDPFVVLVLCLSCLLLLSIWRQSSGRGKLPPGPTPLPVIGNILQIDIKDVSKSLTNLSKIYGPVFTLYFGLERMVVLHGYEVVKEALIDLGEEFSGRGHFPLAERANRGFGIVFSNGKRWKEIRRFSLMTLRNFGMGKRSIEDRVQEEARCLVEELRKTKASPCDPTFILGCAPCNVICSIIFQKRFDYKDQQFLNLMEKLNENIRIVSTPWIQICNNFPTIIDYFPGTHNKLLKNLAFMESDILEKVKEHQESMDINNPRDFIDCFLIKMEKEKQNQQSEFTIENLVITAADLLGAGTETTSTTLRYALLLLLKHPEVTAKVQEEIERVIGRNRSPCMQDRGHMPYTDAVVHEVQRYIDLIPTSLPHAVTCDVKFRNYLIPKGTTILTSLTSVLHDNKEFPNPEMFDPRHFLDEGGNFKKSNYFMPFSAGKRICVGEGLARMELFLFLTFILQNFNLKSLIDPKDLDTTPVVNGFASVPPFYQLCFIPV
# Chain of Cytochrome P450 2C9 (Homo sapiens) (P11712 whole entry, looked up): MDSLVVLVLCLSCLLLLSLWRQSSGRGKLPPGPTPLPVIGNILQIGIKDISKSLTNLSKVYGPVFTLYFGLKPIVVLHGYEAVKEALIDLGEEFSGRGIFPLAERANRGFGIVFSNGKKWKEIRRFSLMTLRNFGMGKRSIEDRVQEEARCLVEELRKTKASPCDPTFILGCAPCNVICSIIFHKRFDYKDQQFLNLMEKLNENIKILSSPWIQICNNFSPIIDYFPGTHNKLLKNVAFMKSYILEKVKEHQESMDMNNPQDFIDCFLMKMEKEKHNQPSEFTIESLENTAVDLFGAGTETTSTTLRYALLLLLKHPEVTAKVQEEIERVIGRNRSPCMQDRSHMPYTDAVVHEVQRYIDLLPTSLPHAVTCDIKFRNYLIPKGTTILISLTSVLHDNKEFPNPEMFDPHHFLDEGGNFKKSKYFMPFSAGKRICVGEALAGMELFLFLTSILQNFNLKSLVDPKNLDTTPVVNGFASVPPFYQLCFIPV
# Chain of Cytochrome P450 2D6 (Homo sapiens) (P10635 whole entry, looked up): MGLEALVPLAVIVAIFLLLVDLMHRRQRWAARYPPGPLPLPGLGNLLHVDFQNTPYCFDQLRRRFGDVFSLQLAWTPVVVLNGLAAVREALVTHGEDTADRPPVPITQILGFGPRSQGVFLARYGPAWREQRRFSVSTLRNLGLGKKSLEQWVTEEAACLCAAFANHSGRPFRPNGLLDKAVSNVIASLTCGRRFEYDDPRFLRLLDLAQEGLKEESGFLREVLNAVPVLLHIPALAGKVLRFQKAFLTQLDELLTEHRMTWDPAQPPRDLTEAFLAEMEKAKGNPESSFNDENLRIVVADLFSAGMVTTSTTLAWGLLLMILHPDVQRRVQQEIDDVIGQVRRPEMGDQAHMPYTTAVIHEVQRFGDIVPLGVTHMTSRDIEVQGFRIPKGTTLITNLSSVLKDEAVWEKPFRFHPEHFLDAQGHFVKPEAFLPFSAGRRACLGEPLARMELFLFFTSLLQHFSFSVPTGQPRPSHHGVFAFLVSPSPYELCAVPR
smiles,measurement,setting,value
CN1CCCC(n2nc(Cc3ccc(Cl)cc3)c3ccccc3c2=O)CC1 (configuration not stated),Potency,[1],1870 nM (active)
same,Potency,[2],7430 nM (active)
same,Potency,[3],3320 nM (active)
same,Potency,[4],1320 nM (active)
same,Potency,[5],372 nM (active)
Cc1nnc(C(=O)NC(C)(C)c2nc(C(=O)NCc3ccc(F)cc3)c(O)c(=O)n2C)o1,Potency,[1],inactive
same,Potency,[2],inactive
same,Potency,[3],inactive
same,Potency,[6],inactive
same,Potency,[7],inactive
same,Potency,[4],inactive
same,Z-AUC,[8],-0.384 (inactive)
same,Z-AUC,[8]; [19],-0.195
same,Z-AUC,[8]; measured here: PEO4 Z-AUC,-0.396
same,z-score,[9]; [20],0.782
same,z-score,[9]; [21],0.249
same,z-score,[9]; [22],1.94
CCOc1cc(N)c(Cl)cc1C(=O)NCC1CN(Cc2ccc(F)cc2)CCO1 (configuration not stated),Potency,[1],inactive
same,Potency,[2],inactive
same,Potency,[3],inactive
same,Potency,[6],inactive
same,Potency,[7],inactive
same,Potency,[4],inactive
same,Z-AUC,[8],1.79 (inactive)
same,Z-AUC,[8]; [19],1.17
same,Z-AUC,[8]; measured here: PEO4 Z-AUC,1.21
same,z-score,[9]; [20],-0.211
same,z-score,[9]; [21],0.779
same,z-score,[9]; [22],0.352
CCCCS(=N)(=O)CCC(N)C(=O)O (configuration not stated),Potency,[2],inactive
same,Potency,[3],18700 nM (active)
same,Potency,[6],inactive
same,Potency,[7],inactive
same,Potency,[4],inactive
same,Potency,[5],inactive
same,Z-AUC,[8],-0.0852 (inactive)
same,Z-AUC,[8]; [19],0.0714
same,Z-AUC,[8]; measured here: PEO4 Z-AUC,0.126
same,z-score,[9]; [20],0.217
same,z-score,[9]; [21],0.527
same,z-score,[9]; [22],0.0952
COc1ccc2cc3[n+](cc2c1OC)CCc1cc2c(cc1-3)OCO2,Potency,[1],3320 nM (active)
same,Potency,[2],14800 nM (active)
same,Potency,[3],11800 nM (active)
same,Potency,[4],3320 nM (active)
same,Potency,[10],2240 nM (active)
same,outcome,[11],inactive
same,Potency,[12],inactive
same,Potency,[13],2000 nM (active)
same,max response,[14],-1.19% (inactive)
same,outcome,[15],inactive
same,outcome,[16],inactive
same,outcome,[17],inactive
same,outcome,[18],inactive
same,Z-AUC,[8],0.64 (inactive)
same,Z-AUC,[8]; [19],-0.712
same,Z-AUC,[8]; measured here: PEO4 Z-AUC,0.437
CC(C)(Sc1cc(C(C)(C)C)c(O)c(C(C)(C)C)c1)Sc1cc(C(C)(C)C)c(O)c(C(C)(C)C)c1,Potency,[1],5900 nM (active)
same,Potency,[2],6620 nM (active)
same,Potency,[4],inactive
same,Potency,[5],inactive
same,Z-AUC,[8],0.926 (inactive)
same,Z-AUC,[8]; [19],1.36
same,Z-AUC,[8]; measured here: PEO4 Z-AUC,1.09
O=C(O)C1CCCN(CCC=C(c2ccccc2)c2ccccc2)C1 (configuration not stated),Potency,[2],inactive
same,Potency,[3],inactive
same,Potency,[6],inactive
same,Potency,[7],inactive
same,Potency,[4],inactive
same,Potency,[5],inactive
same,Z-AUC,[8],1.76 (inactive)
same,Z-AUC,[8]; [19],1.39
same,Z-AUC,[8]; measured here: PEO4 Z-AUC,1.34
CN(C)c1ccc(C(=C2C=CC(=[N+](C)C)C=C2)c2ccc(N(C)C)cc2)cc1,Potency,[1],1 nM (active)
same,Potency,[2],16.6 nM (active)
same,Potency,[3],37.2 nM (active)
same,Potency,[6],93.5 nM (active)
same,Potency,[7],166 nM (active)
same,Potency,[4],26.4 nM (active)
same,Z-AUC,[8],-1.19 (inactive)
same,Z-AUC,[8]; [19],-1.68
same,Z-AUC,[8]; measured here: PEO4 Z-AUC,-1.8
same,Potency,"[9]; TFE3-RCC UOK109 viability, active = Z-AUC below -0.8 in all three lines",1180 nM (active)
same,z-score,[9]; [20],-1.93
same,z-score,[9]; [21],-2.26
same,z-score,[9]; [22],-1.8
Cc1ccnc2c1NC(=O)c1cccnc1N2C1CC1,Potency,[2],26400 nM (active)
same,Potency,[3],26400 nM (active)
same,Potency,[6],inactive
same,Potency,[7],inactive
same,Potency,[4],inactive
same,Potency,[5],inactive
